Source: PubChem (National Center for Advancing Translational Sciences (NCATS))
CtBP-E1A blk – qHTS Assay for Inhibitors of the CtBP/E1A Interaction; AlphaScreen GST-E1A/His-CtBP binding, 1536-well; stronger effect = lower value; activity change, % (test concentration not listed); CtBP / adenovirus E1A interaction (AlphaScreen); 340,000 compounds, 0.49% hits; in the data active = activity change below about -65%; inconclusive = mostly about -30% to -63%
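GST-E1A and His-tagged CtBP (125 nM each as 5X stock) were preincubated with pin-transferred compound for 2 h at 37 °C in the dark, then glutathione donor and nickel acceptor beads were added for 1 h before AlphaScreen reading.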
RORg inh – qHTS for inhibitors of ROR gamma transcriptional activity; Drosophila S2 Gal4-RORgamma UAS-luciferase reporter, 20 h; 310,000 compounds, 5.4% hits; AID 2551, 2010; Potency, µM (titrated, usually from 53.6 µM), for the others: at the top dose activity change, negative = inhibition, actives largely listed as inhibitors; Nuclear receptor ROR-gamma (Mus musculus), P51450; also: potency is read from the fitted curve at half-maximal effect; nearly all actives have a fitted effect of over 60% in size
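In this cell-based reporter format, copper sulfate (700 uM final) drives Gal4–ROR gamma fusion expression from a metallothionein promoter in Drosophila Schneider cells; compounds preincubated 1 hr, reporter read after 20 hr at ambient temperature.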
PKM2 act – qHTS Assay for Activators of Human Muscle isoform 2 Pyruvate Kinase; Pyruvate kinase PKM (Homo sapiens), P14618; purified PKM2, Kinase-Glo ATP luminescence, activation; response scale: 0% is enzyme alone, no compound; Potency, µM (doses to about 57.5 µM), inactives show at the top dose activation, actives largely listed as activators; 260,000 compounds, 0.34% hits; AID 1631, 2009; also: potency is read from the fitted curve at half-maximal effect; nearly all actives have a fitted effect of over 55% in size
Target sequence (P14618 whole entry, looked up, canonical isoform): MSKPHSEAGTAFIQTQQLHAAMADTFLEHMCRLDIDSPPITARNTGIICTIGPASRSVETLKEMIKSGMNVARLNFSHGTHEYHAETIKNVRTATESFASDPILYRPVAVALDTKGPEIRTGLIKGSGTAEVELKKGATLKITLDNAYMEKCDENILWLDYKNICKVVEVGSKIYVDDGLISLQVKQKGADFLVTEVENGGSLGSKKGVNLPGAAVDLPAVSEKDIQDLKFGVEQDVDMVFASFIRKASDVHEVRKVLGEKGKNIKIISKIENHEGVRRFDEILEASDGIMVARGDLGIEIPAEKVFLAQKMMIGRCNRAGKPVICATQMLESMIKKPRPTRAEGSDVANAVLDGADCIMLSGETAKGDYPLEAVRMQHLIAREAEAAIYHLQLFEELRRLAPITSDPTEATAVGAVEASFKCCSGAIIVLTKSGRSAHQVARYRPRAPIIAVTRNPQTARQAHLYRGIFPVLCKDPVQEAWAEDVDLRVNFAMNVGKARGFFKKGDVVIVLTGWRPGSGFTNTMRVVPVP
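hPK-M2, >95% pure; 0.1 mM ADP / 0.5 mM PEP final; imidazole pH7.2 buffer w/ 7 mM MgCl2, 50 mM KCl; 1 h RT; Kinase-Glo lum. Intermediate enzyme activity for dual inhibitor/activator qHTS.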
VP16 counter – VP16 counterscreen qHTS for inhibitors of ROR gamma transcriptional activity | Drosophila S2 Gal4-VP16 UAS-luciferase, luminescence, 20 h | Potency, µM (titrated, usually from 53.6 µM), for the others: at the top dose activity, negative = inhibition, hits mostly inhibitors | 310,000 compounds, 3.5% hits;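 also: Gal4-VP16 expression switched on by copper sulfate through the metallothionein promoter; potency is read from the fitted curve at half-maximal effect; nearly all actives have a fitted effect of over 50% in size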
Six1-Eya2 inh – qHTS Assay for Inhibitors of the Six1/Eya2 Interaction. Homeobox protein SIX1 (Homo sapiens) + Protein phosphatase EYA2 (Homo sapiens), …. AlphaScreen GST-Six1/His-Eya2 binding, biochemical; stronger effect = lower value. activity change, % (concentration not given with the values). 360,000 compounds, 0.56% hits. AID 651725, 2012; in the data active = activity change below about -65%; inconclusive = mostly about -30% to -63%
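Homogeneous AlphaScreen proximity assay pairing GST-Six1 with His-tagged Eya2 (added as 5X mix: 250 nM and 500 nM) in 50 mM Tris pH 8.0, 300 mM NaCl, 1 mM TCEP. Glutathione donor and nickel acceptor beads; 1 h, 37 °C, dark.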
* marks the source's active call; other numbers are inactive results; ? = inconclusive; . = no result given; [ ] = dose if it differs, or a comment. The list is not random: actives were taken first. Their share in the collection is about 5.6%. Unless noted, calls follow the shape of the dose curve; as a rule, active = well fitted curve in the direction sought with a large enough effect; inconclusive = small, poorly fitted or top-dose-only effect, or another doubt; inactive = no such curve, though single readings can be large; an effect the other way counts as inactive or inconclusive. % is scaled to controls: 0 for no effect and ±100 for the full control effect.

SMILES	CtBP-E1A blk	RORg inh	PKM2 act	VP16 counter	Six1-Eya2 inh
CCC(Sc1nnc(-c2ccc(C)c(Cl)c2)n1CC)C(=O)Nc1nccs1 (stereo not drawn)	-12.9	12.6µM*	9.5%	?	-13.2
CCNc1nc(NC(C)(C)C)nc(SCC(N)=O)n1	2.6	4.4%	3.7%	0.4%	8.0
Cc1cccc(CNc2cc(-c3cccnc3)ncn2)c1	.	38.5%	.	-1.5%	.
CCCCN(C)CCn1c(=S)[nH]c2ncccc2c1=O	-3.6	-31.5%	-8.8%	-1.0%	5.1
Cc1ccc(C(=O)NC(=S)Nc2cccc3c(C)cc(C)nc23)cc1	-12.6	1µM*	1.4%	4.47µM*	-1.9
CC1(C(=O)O)CCCN(C(=O)c2cccnc2Oc2ccccc2)C1 (stereo not drawn)	6.7	.	.	.	6.1
CC(C)Cn1c(N)c(C(=O)COC(=O)c2cc(S(=O)(=O)N3CCOCC3)ccc2Br)c(=O)n(C)c1=O	-1.6	.	.	.	-29.1
CC(C)N=C(NS(=O)(=O)NC(=O)c1ccccc1)c1ccccc1	.	0.4%	-10.5%	4.2%	-8.9
O=c1c2cc(Cl)ccc2[nH]c(=S)n1Cc1cccs1	-23.2	2µM*	?	4.47µM*	0.8
COc1ccccc1N1CCN(C(=O)CN(C)S(=O)(=O)c2ccc(C)cc2)CC1	-18.4	.	.	.	9.4
CC(C)(C)c1nnc(N/N=C/c2ccccc2O)n(N)c1=O	-2.1	10µM*	3.7%	11.2µM*	-91.2*
Cc1c(N)cc2c(c1N)C(C)(C)CC2(C)C	2.3	.	.	.	0.9
CC[C@H](C)[C@H](NC(=O)[C@H](CC(=O)O)NC(=O)[C@H](CC(C)C)NC(=O)[C@H](Cc1cnc[nH]1)NC(=O)[C@H](C)NC(=O)[C@H](Cc1ccccc1)NC(=O)[C@H](Cc1ccc(O)cc1)NC(=O)[C@@H](NC(=O)[C@H](C)NC(=O)[C@H](CCC(=O)O)NC(=O)[C@H](CCCCN)NC(=O)[C@H](CC(=O)O)NC(=O)[C@H](CCSC)NC(=O)[C@H](CC(C)C)NC(C)=O)C(C)C)C(=O)N[C@H](C(=O)N[C@@H](Cc1c[nH]c2ccccc12)C(=O)O)[C@@H](C)CC	.	-4.3%	.	-6.6%	.
CCOc1ccc(NC(=S)NC23CC4CC(CC(C4)C2)C3)cc1	4.8	3.16µM*	0.8%	2.82µM*	22.9
Oc1ccc(/C=N/NC(=S)N2CCOCC2)cc1	-8.1	1.12µM*	-18.8%	?	-16.0
C/C(=N\Nc1nc(C)c(C)s1)c1ccc([N+](=O)[O-])cc1	-2.8	11.2µM*	-2.5%	?	-15.1
C=CCNc1sc(C(=O)c2ccccc2)c(N)c1-c1nc2ccccc2s1	?	4.47µM*	17.0%	15.8µM*	?
CCc1nnc(N/N=C/c2ccccc2F)n1N	-0.5	11.2µM*	2.2%	-2.3%	7.2
CCOC(=O)NC1Cc2ccccc2C1Sc1ccccn1 (stereo not drawn)	6.8	18.2%	.	-20.2%	4.1
CN(Cc1ccc(Cl)s1)C(=O)CCl	-8.9	10µM*	-3.8%	-75.8%	28.0
O=C(CCOc1ccccc1)N1CCN(S(=O)(=O)c2ccccc2F)CC1	6.4	.	.	.	3.0
COc1ccc(C(=O)NNC(=O)C(=O)/C=C(\O)c2ccc(C)cc2)cc1	-8.7	12.6µM*	.	?	-16.7
C[C@H](CO)N1C[C@H](C)[C@@H](CN(C)Cc2ccccc2C(=O)O)OCc2cnnn2CCCC1=O	-9.9	.	.	.	8.9
Cc1nc(N)sc1-c1csc(Nc2ccccc2)n1	?	26.7%	-7.7%	?	?
O=C(COC(=O)c1ccc(F)c([N+](=O)[O-])c1)NC(=O)NCc1ccccc1	-4.3	.	.	.	?
SMILES	CtBP-E1A blk	RORg inh	PKM2 act	VP16 counter	Six1-Eya2 inh
N#CC1=C(N)SC(N)=C(C#N)C1C1C=CCCC1 (stereo not drawn)	-6.2	?	-11.6%	?	-1.1
CCOC(=O)N1N=C(c2ccc(C)cc2)CC1(O)C(F)(F)F (stereo not drawn)	9.4	6.31µM*	-3.7%	6.31µM*	-1.0
COc1cccc(OCCNC(=O)CSc2ccc(C(F)(F)F)cc2[N+](=O)[O-])c1	-7.5	8.3%	3.2%	3.55µM*	-14.9
Cc1c(Br)c(-c2n[nH]c(=S)n2Cc2ccco2)nn1C	-3.1	22.4µM*	2.5%	-2.8%	0.7
CN(C)c1ccc(N=Nc2cccc3ccoc23)cc1	.	-26.6%	-3.0%	-6.5%	-65.1*
COC(=O)C1=C[C@@H](C(=O)OC)C2C3=C(C(=O)[C@]2(C)NC(=O)c2ccccc2)[C@H](C)[C@@H]2C(=O)N(C)C(=O)[C@@H]2[C@@H]3C1 (stereo partly drawn)	.	-18.4%	.	0.1%	.
CCC(C)(C)NC(=O)/C=C/c1cnc2ccccc2n1	.	2.2%	-3.8%	-0.7%	-5.0
CC(=O)OCCN1c2ccccc2Sc2cnccc21	-7.1	.	.	.	-1.1
Cc1ccc(OCC(=O)NNC(=O)c2ccccc2OCc2c(C)noc2C)cc1	-1.5	.	.	.	2.8
CC(C)OC(=O)c1ccc(NC(=S)NC(=O)c2cncc(Br)c2)cc1	-14.7	2.24µM*	.	2.82µM*	14.4
CCOc1ccc(N(CCCCO)C(=S)NC(=O)c2ccc(C)c(Br)c2)cc1	-10.9	2.51µM*	-1.4%	5.62µM*	-5.8
COc1ccc(NC(=S)NCCCCCC(=O)C[N+](=O)[O-])cc1	-6.3	4.47µM*	5.3%	?	?
Oc1c(Cl)cc(Cl)c2c1NCCC2	3.6	3.16µM*	12.7%	5.01µM*	?
Cc1ccc(OCC(=O)NNC(=O)c2ccc(NC(=O)C3CC3)cc2)c(C)c1	3.7	?	1.8%	-0.5%	-1.9
CCC1Oc2ccccc2N(CC(=O)NC2CCCCC2C)C1=O (stereo not drawn)	7.4	7.8%	.	14.8%	3.5
COc1ccc(CCNC(=S)Nc2ccccc2)cc1	8.1	2µM*	-9.7%	7.08µM*	-3.9
CCOC(=O)c1ccc(CC(=O)c2ccc(O)cc2O)o1	1.3	18.0%	5.0%	14.0%	10.4
COc1cccc(C2CCCCN2Cc2nc(-c3ccc(C)o3)oc2C)c1 (stereo not drawn)	.	-18.2%	1.1%	-16.0%	1.4
O=C(COc1ccc2ccccc2c1)NNC(=O)c1ccc([N+](=O)[O-])cc1	0.0	2.7%	-5.0%	1.9%	-1.0
Cc1ccc(C(=O)NC(=S)NNC(=O)COc2ccc([N+](=O)[O-])cc2)cc1	13.3	11.2µM*	-0.2%	11.2µM*	-5.4
O=C(c1cn(-c2ccccc2)nc1-c1cccnc1)N1CCCC(C(F)(F)F)C1 (stereo not drawn)	-1.1	.	.	.	-0.4
Cn1c(=O)[nH]c(=O)c2c1nc(N1CCCCC1)n2C/C=N/NC(=O)c1cc(Br)ccc1O	?	12.6µM*	-2.4%	?	-5.0
CCOc1ccc(C(=O)NC(=S)Nc2ccccc2N2CCC(C)CC2)cc1[N+](=O)[O-]	-14.6	1µM*	-0.5%	3.16µM*	-14.9
CCOC(=O)Cc1cc(=O)n2[nH]cc(-c3ccc(Cl)cc3)c2n1	9.4	11.2µM*	-3.1%	?	7.8
CCCCc1ccc(/C(C)=N/Nc2cc(N3CCOCC3)nc(C)n2)cc1	.	12.6µM*	0.4%	?	-4.2
COC(=O)C(C)Oc1ccc(-c2nccc(-c3ccccn3)n2)cc1 (stereo not drawn)	12.6	-3.9%	.	4.8%	1.5
